Data reported in PubChem BioAssay AID652154 (Broad Institute, 2013).
Values joined by “and” are separate entries in the source; they are usually repeats but may differ in a detail not shown here. Equal values may be shown once. Out of some 360,000 compounds screened, about 4,200 (1.2%) were called active. Shown is part of a subset that was picked to be rich in actives. A number with no mark means an inactive call.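 The calls were made as follows: active = mean replicate inhibition at least 60% with every replicate also reaching 60%; inconclusive = only one of the two criteria is met; inactive = mean below 60% and not all replicates reaching 60%.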

Experiment: inhibitors of PAX8-driven TPO luciferase reporter, primary screen, RMG-I cells, single concentration (AID 652154);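 also: luciferase light reporting Pax8 driven TPO promoter activity; plate controls were median of neutral control wells for no effect and mitoxantrone controls for full effect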
Settings: SteadyGlo, 24 h, at 12.6 µM, hits give high values

Structure (SMILES)	inhibition
C[C@@H]1CN([C@H](C)CO)C(=O)c2cc(NS(=O)(=O)c3ccccc3)ccc2O[C@@H](C)CCCCO[C@H]1CN(C)S(=O)(=O)c1ccc(Cl)cc1	73.3% (active)
OC[C@@H]1[C@H](c2ccc(C#CC3CC3)cc2)[C@@H]2CN(CCC(F)(F)F)CCCCN12	-6.92%
COc1ccc(S(=O)(=O)Nc2ccc3c(c2)C(=O)N([C@@H](C)CO)C[C@H](C)[C@@H](CN(C)S(=O)(=O)c2ccc(C)cc2)OCCCC[C@@H](C)O3)cc1	31.9%
C[C@H](O)C#Cc1ccc2c(c1)O[C@H](CN(C)C)[C@@H](C)CN([C@H](C)CO)S2(=O)=O	-9.29%
Cn1cnc(CCNC(=O)C[C@H]2CC[C@H]3[C@@H](COC[C@@H](O)CN3C(=O)Nc3ccc(C(F)(F)F)cc3)O2)c1	-9.72%
CN1CCN(C(=O)C[C@@H]2CC[C@@H]3[C@H](COC[C@@H](O)CN3Cc3cccc(F)c3)O2)CC1	-11.1%
O=C(NNc1ccccc1Cl)C(O)(c1cccc(C(F)(F)F)c1)c1cccc(C(F)(F)F)c1	66.8% (active)
C=CC[C@@H](CC(=O)N[C@H](CO)Cc1ccccc1)C(=O)N[C@@H](COC(=O)[C@@H](CC=C)Cc1ccc(F)cc1)Cc1c[nH]c2ccccc12	25.6%
Cc1noc(C)c1NC(=O)N(C)C[C@H]1OCCCC[C@H](C)Oc2ccc(NC(=O)Nc3ccccc3)cc2C(=O)N([C@H](C)CO)C[C@@H]1C	8.48%
COc1ccccc1C#Cc1ccc2c(c1)O[C@@H](CN(C)Cc1cncnc1)[C@H](C)CN([C@@H](C)CO)S2(=O)=O	74.3% (active)
N#C[C@@H]1[C@@H](c2ccc(C3=CCCC3)cc2)[C@@H](CO)N1C(=O)C1CCCC1	3.84%
CS(=O)(=O)N1[C@H](CO)[C@H](c2ccccc2)C12CN(C(=O)C1CC1)C2	-2.16%
COc1ccc(NC(=O)Nc2ccc3c(c2)C(=O)N([C@H](C)CO)C[C@@H](C)[C@H](CN(C)Cc2ccc(Cl)c(Cl)c2)OCCCC[C@@H](C)O3)cc1	57.5%
C[C@H](CO)N1C[C@H](C)[C@@H](CN(C)C(=O)NC2CCCCC2)Oc2c(NC(=O)Nc3ccc(F)cc3)cccc2C1=O	-8.27%
C/C(CC1CC(C)(C)OC1=O)=N/Nc1nc(-c2ccccc2)cs1 (stereo unspecified)	19.2%
C[C@@H]1CN([C@@H](C)CO)C(=O)c2cc(NC(=O)Nc3ccc(C(F)(F)F)cc3)ccc2O[C@@H](C)CCCCO[C@H]1CN(C)C(=O)c1ccccc1	84.4% (active)
O=C(Nc1cccc(F)c1)N[C@@H]1CC[C@@H](CCn2cc(Cc3ccccc3)nn2)O[C@@H]1CO	3.01%
O=C(C[C@@H]1C=C[C@@H](NC(=O)c2cccnc2)[C@H](CO)O1)NCc1ccncn1	2.15%
O=C(C[C@@H]1CC[C@@H]2[C@H](COC[C@H](O)CN2Cc2cccc(C(F)(F)F)c2)O1)NCc1ccc(F)cc1	19.6%
C[C@@H]1CCCCO[C@@H](CN(C)Cc2ccc(C(=O)O)cc2)[C@H](C)CN([C@H](C)CO)C(=O)c2cc(NS(=O)(=O)c3cccs3)ccc2O1	0.438%
CN(C)CC#Cc1ccc([C@@H]2[C@H](CO)N3CCCCN(C(=O)Nc4ccc(F)cc4)C[C@@H]23)cc1	92.8% (active)
C[C@@H]1CN([C@H](C)CO)C(=O)c2cc(NC(=O)Nc3ccccc3)ccc2O[C@@H](C)CCCCO[C@@H]1CN(C)Cc1ccncc1	6.95%
C[C@@H]1CN([C@H](C)CO)C(=O)c2cccc(NC(=O)Nc3ccccc3)c2O[C@@H]1CN(C)C(=O)NC1CCCCC1	9.31%
Cc1ccc(S(=O)(=O)N(C)C[C@H]2OCCCC[C@H](C)Oc3ccc(N(C)C)cc3C(=O)N([C@H](C)CO)C[C@@H]2C)cc1	32%

Structure (SMILES)	inhibition
CN(CC1CCCO1)S(=O)(=O)c1ccc(C(=O)Nc2ccc([N+](=O)[O-])cc2)cc1 (stereo unspecified)	-4.55%
CN(C)C(=O)c1cccc(-c2ccc([C@H]3[C@H](CO)N4C(=O)CN(C(=O)C5CCCCC5)C[C@@H]34)cc2)c1	-1.57%
CCCC#Cc1ccc2c(c1)O[C@@H](CN(C)S(=O)(=O)c1cccc(OC)c1)[C@H](C)CN([C@@H](C)CO)S2(=O)=O	60.4% (active)
O=C(C[C@@H]1CC[C@H](NS(=O)(=O)c2cccc(F)c2)[C@H](CO)O1)N1CCCCC1	2.78%
CCCNC(=O)N1C[C@@H](C)[C@@H](OC)CN(C)C(=O)c2ccc(NC(=O)CCC)cc2OC[C@H]1C	1.97%
O=C(C1CCCCC1)N1C[C@@H]2N[C@H](C1)C2c1ccc(-c2cccc(F)c2)cc1 (stereo partly specified)	-14.7% and -21.2%
COc1cccc(S(=O)(=O)N2CCCCN3[C@H](C2)[C@@H](c2ccc(C4=CCCCC4)cc2)[C@@H]3CO)c1	12.7%
Cc1ccc(C(=O)C(=S)N2CCOCC2)cc1	67.2% (active)
C[C@@H](NC(=O)C[C@H]1C=C[C@@H](NC(=O)CN2CCOCC2)[C@@H](CO)O1)c1ccccc1	-7.59%
C[C@H](CO)N1C[C@H](C)[C@@H](CN(C)S(=O)(=O)c2cn(C)cn2)Oc2ccc(NS(=O)(=O)c3cn(C)cn3)cc2C1=O	-10.4%
CC(=O)N[C@@H]1CC[C@@H](CCNC(=O)C2CC2)O[C@H]1CO	11.9%
COc1cccc(-c2cnc3c(c2)C(=O)N([C@H](C)CO)C[C@H](C)[C@@H](CN(C)Cc2ccc(C(=O)O)cc2)O3)c1	9.85%
CNC(=O)C[C@H]1CC[C@H]2[C@H](COc3ccc(NC(=O)c4cc(C)on4)cc3C(=O)N2C)O1	57.2%
C[C@H](CO)N1C[C@H](C)[C@@H](CN(C)S(=O)(=O)c2ccc(F)cc2)Oc2ccc(NC(=O)CCCCCC(=O)Nc3ccccc3N)cc2CC1=O	26.9%
COc1cccc(C(=O)Nc2nnc(S(=O)(=O)N(C)c3ccccc3)s2)c1	2.52%
O=C(C[C@H]1CC[C@@H]2[C@H](COC[C@H](O)CN2C(=O)c2ccc3c(c2)OCO3)O1)NC1CCC1	-16.6%
O=C(OCC(=O)N1CCN(C(=O)c2ccco2)CC1)c1cccc(O)c1	-23.5%
Cc1csc(NC(=O)CSc2nc(=O)cc(N)n2-c2ccc(F)cc2)n1	-0.606%
Cc1noc(/C=C/N(C)C)c1S(=O)(=O)N1CCCC(C(=O)NCc2ccco2)C1 (stereo unspecified)	38.6%
O=C(C[C@@H]1CC[C@@H](NC(=O)CC2CC2)[C@H](CO)O1)NCc1ccc(-c2ccccc2)cc1	2.89%
CCCN1[C@H](C(=O)N2CCCCC2)[C@@H](CO)[C@@H]2Cn3c(ccc(-c4ccccc4F)c3=O)[C@@H]21	-10.5%
C=CCC[C@H](Cc1ccc(F)cc1)C(=O)OC[C@@H](Cc1c[nH]c2ccccc12)NC(=O)[C@H](CC=C)CC(=O)N[C@H](CO)Cc1ccccc1	75.3% (active)
CCCN1[C@H](C(=O)N2CCOCC2)[C@@H](CO)[C@@H]2Cn3c(ccc(/C=C/c4ccccc4)c3=O)[C@@H]21	78.4% (active)
C[C@@H]1CN([C@H](C)CO)C(=O)c2cc(NC(=O)CCCN(C)C)ccc2O[C@@H](C)CCCCO[C@H]1CN(C)CC1CCCCC1	-3.49%

Structure (SMILES)	inhibition
CC(C)NC(=O)Nc1ccc2c(c1)C(=O)N([C@@H](C)CO)C[C@@H](C)[C@H](CN(C)Cc1ccc(C(=O)O)cc1)O2	-28.1%
CSc1ccc(-c2c(C#N)c(N)nc3c2c(C)nn3-c2ccccc2)cc1	66.4% (active)
C[C@H]1CN([C@@H](C)CO)C(=O)c2ccccc2-c2ccccc2CO[C@H]1CN(C)S(=O)(=O)c1ccccc1C#N	-18.2%
Cc1nc2c(c(C)nn2-c2ccccc2)c(C)c1C	12.6%
C/C=C/c1cnc2c(c1)C(=O)N([C@H](C)CO)C[C@H](C)[C@@H](CN(C)C(=O)c1cccc(F)c1)O2	-7.23%
Cc1ccc(C)c(N2CCN(C(=O)CCCCCn3c(=S)[nH]c4ccc(N5CCOCC5)cc4c3=O)CC2)c1	95% (active)
O=C(NC(Cc1c[nH]c2ccccc12)C(=O)N/N=C/c1ccc(Br)cc1)c1cccs1 (stereo unspecified)	-2.62%
C[C@H]1CCCCO[C@@H](CN(C)Cc2ccncc2)[C@@H](C)CN([C@@H](C)CO)C(=O)c2cc(NC(=O)Nc3ccc(F)cc3)ccc2O1	-6.76%
Cc1cccc(-c2ccc(C3[C@@H]4CN(C(=O)Nc5ccc(C(F)(F)F)cc5)C[C@H]3N4)cc2)c1 (stereo partly specified)	116% (active) and 119% (active)
C[C@@H]1CN([C@H](C)CO)S(=O)(=O)c2ccc(C#Cc3ccccc3F)cc2O[C@@H]1CN(C)C(=O)c1ccc2c(c1)OCO2	73.7% (active)
O=C(C[C@@H]1C=C[C@H](NC(=O)CN2CCOCC2)[C@@H](CO)O1)NC1CCC1	-5.79%
O=C(C[C@@H]1C[C@@H]2c3cc(NC(=O)C4CCOCC4)ccc3O[C@@H]2[C@@H](CO)O1)NC1CCCCC1	8.24%
CC(C)NC(=O)N1CCCCN2[C@@H](CO)[C@@H](c3ccc(C#Cc4ccccc4)cc3)[C@@H]2C1	1.5%
CCS(=O)(=O)Nc1ccc2c(c1)C(=O)N(C)[C@@H]1CC[C@@H](CC(=O)N3CCCCC3)O[C@H]1CO2	-5.14%
O=C(CCl)Nc1cccc(CP(=O)(c2ccccc2)c2ccccc2)c1	18.2%
C[C@H]1CCCCO[C@@H](CN(C)Cc2ccc(C(F)(F)F)cc2)[C@@H](C)CN([C@@H](C)CO)C(=O)c2cc(NC(=O)Nc3ccccc3)ccc2O1	67.9% (active)
COc1cccc(-c2ccc([C@H]3[C@H]4CN(C(=O)NC(C)C)CC(=O)N4[C@H]3CO)cc2)c1	-13.6%
CC(C)=CCc1ccc(O)c(=O)cc1C(C)C	79.1% (active)
O=C(O)c1cc(S(=O)(=O)N(Cc2ccccc2)c2cccc(C(F)(F)F)c2)ccc1Cl	-20%
Cc1[nH]c2ccccc2c1C(=O)COC(=O)c1c(-c2ccccc2)noc1C	20.4%
C[C@@H]1CCCCO[C@@H](CN(C)Cc2ccc(C(=O)O)cc2)[C@H](C)CN([C@@H](C)CO)C(=O)c2cc(NC(=O)Nc3ccc(C(F)(F)F)cc3)ccc2O1	-16.9%
C[C@@H]1CN([C@@H](C)CO)C(=O)Cc2cc(NC(=O)Nc3ccc(F)cc3)ccc2O[C@@H]1CN(C)C	-0.58%
CCOc1c(Nc2cccc(Cl)c2)c(=O)c1=O	-11.1%
